PubChem BioAssay AID504534 (National Center for Advancing Translational Sciences (NCATS), 2011)
Results filed as inconclusive are left out. A call without a number means that no potency is given here. Active and inactive are the calls of the source. The call rests on the fitted dose curve; in most records, active means well fitted curve in the direction sought with a large enough effect; inconclusive means small, poorly fitted or top-dose-only effect, or another doubt; inactive means no such curve, though single readings can be large or run the other way.

Experiment: Secondary Assay for Inhibitors of Human Cdc-like kinase 4 (Clk4): HEK-293 Cell Viability Assay;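 further: cytotoxic hits lower the ATP light signal so activity reflects loss of viability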
Method in brief: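 Cytotoxicity was measured as ATP luminescence (CellTiter-Glo) after 24 or 48 h compound exposure at 37 degrees C. HEK-293 cells in MEM with 10% FBS had been seeded 4 h earlier.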

In the case of `c1nc(OCc2cnc[nH]2)c2cc(-c3ccc4c(c3)OCO4)ccc2n1`, the Potency is reported as “inactive”.
In the case of `C#Cc1cccc(Nc2ncnc3cc(OCCOC)c(OCCOC)cc23)c1`, the Potency is reported as “inactive”.
With `Fc1cccc(CNc2ncnc3ccc(-c4cccnc4)cc23)c1` the Potency was “inactive”.
In the case of `CN(CC1CCCCO1)c1ncnc2ccc(-c3ccc4c(c3)OCO4)cc12` (stereo unspecified), the Potency is reported as “inactive”.
In the case of `COc1cccc(-c2ccc3ncnc(NCc4cccc(C)c4)c3c2)c1`, the Potency is reported as “inactive”.
In the case of `c1coc(-c2ccc3ncnc(NCc4cccs4)c3c2)c1`, the Potency is reported as “inactive”.
With `Cc1cccc(-c2ccc3ncnc(NCc4cc(C)cs4)c3c2)c1` the Potency was “inactive”.
With `CCNC(=O)c1ccc(-c2ccc3ncnc(NCc4nccs4)c3c2)o1` the Potency was “inactive”.
In the case of `Fc1cccc(CNc2ncnc3ccc(-c4cccc(Cl)c4)cc23)c1`, the Potency is reported as “inactive”.
With `COc1cccc(Nc2ncc3ncc(=O)n(C)c3n2)c1` the Potency was “inactive”.
For `Cc1ccsc1CNc1ncnc2ccc(-c3ccc4c(c3)OCO4)cc12`, the Potency was “inactive”.
In the case of `Cn1cncc1CNc1ncnc2ccc(-c3ccc4c(c3)OCO4)cc12`, the Potency is reported as “inactive”.
With `Cc1ccc(CNc2ncnc3ccc(-c4ccoc4)cc23)o1` the Potency was “inactive”.
With `Clc1cccc(-c2ccc3ncnc(NCc4cccs4)c3c2)c1` the Potency was “inactive”.
For `Cc1ccc(CNc2ncnc3ccc(-c4ccc5c(c4)OCO5)cc23)s1`, the Potency was “inactive”.
With `CS(=O)(=O)CCNCc1ccc(-c2ccc3ncnc(Nc4ccc(OCc5cccc(F)c5)c(Cl)c4)c3c2)o1` the Potency was “inactive”.
With `c1coc(CCNc2ncnc3ccc(-c4ccc5c(c4)OCO5)cc23)c1` the Potency was “inactive”.
In the case of `Cc1nc(CCNc2ncnc3ccc(-c4ccc5c(c4)OCO5)cc23)cs1`, the Potency is reported as “inactive”.
For `Cc1ccc(CNc2ncnc3ccc(-c4ccoc4C)cc23)o1`, the Potency was “inactive”.
With `Cn1ccc2cc(-c3ccc4ncnc(NCc5cccnc5)c4c3)ccc21` the Potency was “inactive”.
In the case of `Cc1nc(CSc2ncnc3ccc(-c4ccc5c(c4)OCO5)cc23)cs1`, the Potency is reported as “inactive”.
For `Cn1ccc2cc(-c3ccc4ncnc(NCc5ccc6c(c5)OCO6)c4c3)ccc21`, the Potency was “inactive”.
For `Cc1nc(CNc2ncnc3ccc(-c4ccc5c(c4)OCO5)cc23)cs1`, the Potency was “inactive”.
For `O=Cc1ccc(-c2ccc3ncnc(NCc4cccs4)c3c2)o1`, the Potency was “inactive”.
In the case of `CCN(Cc1sccc1C)c1ncnc2ccc(-c3ccc4c(c3)OCO4)cc12`, the Potency is reported as “inactive”.
In the case of `c1nc(NCC2CCCCC2)c2cc(-c3ccc4c(c3)OCO4)ccc2n1`, the Potency is reported as “inactive”.
